# In ChEMBL document CHEMBL4513216, “Probing the Open Global Health Chemical Diversity Library for Multistage-Active Starting Points for Next-Generation Antimalarials” (ACS Infect Dis, 2020):
# About 8,600 (12%) of roughly 69,000 compounds showed an effect of 50% or more. For the sample, strong results were picked, then their nearest neighbours and some compounds at random.
# Test system: Plasmodium berghei
# Assay: Screen against P. berghei liver stage (PbLuc), transformed with Luciferase, at 10uM
# Format: functional, HepG2
# Conditions: tested at 10 uM
row,SMILES,INHIBITION [%]
1,CC1=Nc2c(c(=O)[nH]n2C(C)C)C(c2cccc(OC(F)F)c2)S1 (configuration not stated),-28.4
2,COc1ccc(C(C)Nc2nc3c(C)nn(C)c3c(=O)n2C)cc1 (configuration not stated),-45.2
3,O=C(c1ccccn1)N1CCC(c2nc(O)cc(-c3ccncc3)n2)C1 (configuration not stated),19.6
4,CCCOc1ccc(Cl)cc1NC(=O)NCCC(=O)N(C)C,-5.32
5,COCC(=O)N1CCN(Cn2nc(C)c(Br)c2C)CC1,-36.4
6,O=C(C[S+]([O-])Cc1csc(C2CCCC2)n1)NC1CCCC1 (configuration not stated),36.9
7,Cn1ccnc1C(=O)NC[C@@H]1OC[C@H]2CN(CC3CC3)CC[C@H]21,20.4
8,Cc1nc(C)n(C2CCCN(C(=O)CCc3cscn3)C2)n1 (configuration not stated),37.9
9,CC1=N[C@@]2(CC[C@@H]3CN(CC(=O)N(C)C)C[C@@H]32)C(=O)N1CC(C)C,-6.32
10,Cc1cnc(N)nc1NCCSCc1[nH]cnc1C,39.1
11,O=C(NCCCO)c1cc(-c2cc[nH]n2)n2ccccc12,15.4
12,COc1ccc(-c2n[nH]c(C)c2CC(=O)N2CCOCC2)cc1,51.3
13,O=C(Nc1ccc(OCc2cccc(F)c2)c(F)c1)C1COCCO1 (configuration not stated),78.4
14,CCC1(C(=O)O)CCCN(C(=O)c2ccc(N3CCN(C)CC3)cc2)C1 (configuration not stated),33.7
15,O=C(c1ccco1)N1CCO[C@@H]2CN(c3ccccc3)CC[C@@H]2C1,84.7
16,CC(C)CN1CC2(CCN(C(=O)C3CSC(C)(C)C(=O)N3)CC2)CC1=O (configuration not stated),12
17,COCCN(CCOC)C(=O)c1cnn(C)c1C,90.7
18,CN(C)S(=O)(=O)N1CC[C@]2(C[C@@H](OCC3CC3)CO2)C1,57.1
19,CC(=O)c1ccc(N2CCC3(CCC(=O)N(CCCO)C3)CC2)nc1,30.9
20,Cc1c(Cn2cc(Cl)c(N)n2)cnn1C,17.8
21,CN(C)C(=O)c1ccn(COc2ccccc2Cl)n1,-28
22,O=C(C1CCOCC1)N1C[C@@H]2[C@@H](C1)OCC(=O)N2CC1CC1,7.96
23,c1cn(-c2ccc(CN3CCOC(Cn4cncn4)C3)cc2)cn1 (configuration not stated),27.6
24,Cc1ccc(CNc2ccc(N3CCC(CO)CC3)cn2)o1,14.1
25,O=C(c1ccc2c(c1)OCCO2)N1CCCC(n2ccnc2)C1 (configuration not stated),37.9
26,CCOCC1CN(C(=O)c2ccoc2C)Cc2cnn(C)c21 (configuration not stated),23.3

row,SMILES,INHIBITION [%]
1,NC(=O)C1CCN(C(=O)C2SCCc3sccc32)CC1 (configuration not stated),69.7
2,COc1ccc2c(c1)OCC(Cc1ccc(N(C)C)nc1)C2 (configuration not stated),14.9
3,Cc1nnc(SCc2ccccn2)s1,44.1
4,CC(=O)NC1CCCN(Cc2ccc(-n3ccnc3)cc2)C1 (configuration not stated),65.6
5,Cn1cc(NC(=O)c2cccc(-n3cnnn3)c2)cn1,53.7
6,COc1ccc(CN(C)[C@@H]2CN(C(=O)c3ccccc3)C[C@H]2O)cc1,25.6
7,CC(Cn1ccnc1)NC(=O)Cc1ccc2c(c1)OCCO2 (configuration not stated),-21.8
8,NC(=O)N1C[C@H](NC(=O)c2cscn2)[C@@H]2OCCC[C@@H]21,60.2
9,Cc1nc(CCN)cc(N2CCOc3ccc(Cl)cc3C2)n1,-43.5
10,Cc1ccc(NC(=O)CNC(C)Cc2ccsc2)cc1F (configuration not stated),52.2
11,CCOc1ccc(CNCc2cccnc2N(C)C)cc1,39.7
12,CSc1ccc(-c2nc(CN3CCC(NC(C)=O)CC3)c(C)o2)cc1,5.51
13,CCc1cnc(N2CCCC(CCC(N)=O)C2)nc1 (configuration not stated),17.9
14,Cc1cc(C(=O)N(C)C(C)CC(C)C)on1 (configuration not stated),20.9
15,Cn1ncc2c1CCCN(C(=O)C1CC1)C2,24.69
16,CS(=O)(=O)c1ccc(CN2CCCCC2c2ccc(F)cc2)cc1 (configuration not stated),32.8
17,Cc1cnn(CCNCc2nnc(Cc3ccccc3)o2)c1,2.97
18,Cn1cc(CN2CC[C@H]3O[C@H](C(=O)NCc4ccco4)CC[C@H]32)cn1,-20.6
19,CC(NCc1cnc(C2CCC2)s1)c1ccccc1-n1cccn1 (configuration not stated),11.9
20,O=C(c1cnc(C2CC2)s1)N1CCCC1Cn1cccn1 (configuration not stated),8.64
21,CN(C)C(=O)[C@H]1CCS(=O)(=O)[C@@H]2CN(c3ncc(F)cn3)C[C@H]12,54.8
22,N#CCCN(CCC#N)C(=O)c1cccc(N2CCNC2=O)c1,46.1
23,CC(C)n1nc2c(cc1=O)CN(c1ncnc3sccc13)CC2,88.5
24,O=C(NCc1cncc2c1CCN(Cc1ccoc1)C2)C1CC1,5.96
25,O=C1CCCC2(CCN(C(=O)c3ccccn3)CC2)N1,17.4
26,Cc1nc(N2CCOCC2)nc2c1CCN(Cc1ccsc1)CC2,60.5

row,SMILES,INHIBITION [%]
1,NC(=O)Cn1cc(NC(=O)N2CCC(c3ccccc3)CC2)cn1,31.65
2,Cc1noc(C)c1CN1CCc2c(CNc3nccs3)n[nH]c2C1,46.6
3,O=C(c1ccncc1)N1C[C@H]2CC[C@@H](C1)N(S(=O)(=O)c1cccnc1)C2,-66.4
4,COc1ncccc1CN1C[C@@H]2COC[C@]2(COc2ccccn2)C1,-32
5,CCC1=N[C@@]2(CC[C@@H]3CN(CC(C)C)C[C@@H]32)C(=O)N1,24.9
6,CCOc1ccc(C(=O)N2CCCS2(=O)=O)cc1OC,11.2
7,Cc1noc(C(C)SCc2ccccn2)n1 (configuration not stated),14.3
8,O=C(Nc1ccccc1F)C1CN(C(=O)c2ccc3c(c2)OCO3)C1,46.1
9,CCNc1cc2c(nn1)CCN(C(=O)c1cccnc1N(C)C)C2,17.05
10,COc1ccccc1-n1cc(CN2CCN(C)[C@@H]3CS(=O)(=O)C[C@@H]32)cn1,50.1
11,O=S1(=O)C[C@@H]2[C@H](C1)N(Cc1cc(Cl)cc(Cl)c1)CCN2CC1CC1,25.4
12,Cc1cn(Cc2ccc(F)cc2)nc1N,-46.4
13,CS(=O)(=O)NC[C@]12COC[C@H]1CN(CC1CCC1)C2,66.6
14,Cn1cc(N2CCC3(CCN(Cc4nccs4)C3)C2=O)cn1 (configuration not stated),26.2
15,O=C(NCC(O)(c1ccco1)C1CC1)c1c(F)cccc1Cl (configuration not stated),46.7
16,CCOCCNC(=O)c1ccn(S(=O)(=O)c2ccc(C)cc2)c1,13.5
17,CC(C)(C(=O)NCC(=O)NC1CC1)c1ccccc1F,19.4
18,CC(C)c1nc(C(=O)N2CCc3ccccc3C2C(=O)O)cs1 (configuration not stated),6.61
19,CNC(=O)NC(=O)C(NCc1cccs1)c1ccccc1 (configuration not stated),64.7
20,CCCc1noc(C2CC(=O)N(CCN(C)C)C2)n1 (configuration not stated),20.9
21,Cc1cc(C(=O)N2CCCC(c3nncn3C)C2)no1 (configuration not stated),36.5
22,CN(Cc1ccccc1)CC(C)(C)NC(=O)c1ccon1,38.7
23,Cc1ncsc1CCN(C)C(=O)C(c1cccnc1)N1CCOCC1 (configuration not stated),0.266
24,CC1CN(C)CCN1CC(=O)NCCOc1ccc2c(c1)OCO2 (configuration not stated),18.7
25,Cc1cc(C)n(CC2CCCN2C(=O)CCc2nccs2)n1 (configuration not stated),31.1
